Data from PubChem BioAssay (NCATS).
Results filed as inconclusive are left out. Calls of active or inactive are those of the source. Calls follow the shape of the dose curve; as a rule, active = well fitted inhibition curve with a large enough effect; inconclusive = small, poorly fitted or top-dose-only effect; inactive = flat fitted curve, though single readings scatter.

Each molecule was assayed on PC15 (assay: qHTS profiling for inhibitors of Plasmodium falciparum proliferation (AID 504749; also: nearly all actives have a fitted effect of over 60% in size;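 as to activity, negative = inhibition: 0% = DMSO vehicle and full inhibition = artemisinin control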)). Conditions: P. falciparum in erythrocytes, SYBR Green DNA, 72 h; series mostly up to 28.7 µM; activity, negative = inhibition: at the top concentration.
How it was run: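 Readout was DNA-dye fluorescence from lysed cultures, ex 485/em 535 nm. Parasitized red cells had grown 72 h with compound; data scaled between 0.29 uM artemisinin and DMSO wells and corrected using vehicle-only plates.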
Potency is read from the fitted curve at half-maximal effect.

activity, negative = inhibition, inactive:
CCCCCCCCCCCCCCCC(=O)OC[C@H](O)[C@H]1OC[C@@H](O)[C@@H]1O 2.6%, C[C@H]1OC(OC2C(O)[C@@H](O)C(OC3C(O)[C@@H](O)C(O)O[C@@H]3CO)O[C@@H]2CO)[C@H](O)C(O)C1N[C@H]1C=C(CO)[C@@H](O)[C@H](O)C1O (some centres undefined) 12.6%, CCN(CC)CC(=O)Nc1c(C)cc(C)cc1C 7.55%, CC(=O)N[C@H]1[C@H](O[C@@H]2c3ccc(c(Cl)c3)Oc3cc4cc(c3O[C@@H]3O[C@H](CO)[C@@H](O)[C@H](O)C3C)Oc3ccc(cc3Cl)C[C@H]3NC(=O)[C@@H](N)c5ccc(O)c(c5)Oc5cc(O)cc(c5)[C@H](NC3=O)C(=O)N[C@H]4C(=O)N[C@H]3C(=O)N[C@@H]2C(=O)N[C@@H](C(=O)O)c2cc(O)cc(O[C@H]4O[C@H](CO)[C@@H](O)C(O)[C@@H]4O)c2-c2cc3ccc2O)O[C@H](CO)[C@@H](O)[C@@H]1O (some centres undefined) 10.9% [at 12.8 µM], NC(=O)c1ncn(C2OC(CO)C(O)C2O)c1N (centres undefined) 2.36%, CC1(Cn2ccnn2)[C@H](C(=O)O)N2C(=O)C[C@H]2S1(=O)=O (some centres undefined) 11.6%, CN(C)CC/C=C1\c2ccccc2COc2ccc(CC(=O)O)cc21 4.84%, CCCC(=O)O[C@]1(C(=O)COC(C)=O)CC[C@H]2C3C[C@H](F)C4=CC(=O)C=CC4(C)[C@@]3(F)[C@@H](O)CC21C (some centres undefined) -7.5%, OCCN1CC(O)C(O)C(O)C1CO (centres undefined) 9%, CC(CCC(=O)O)C1CCC2C3C(=O)C[C@@H]4CC(=O)CC[C@@]4(C)C3CC(=O)[C@]12C (some centres undefined) 8.77%, O=C(OC[C@@H]1O[C@@](O)(COC(=O)c2cccnc2)[C@H](OC(=O)c2cccnc2)[C@H]1OC(=O)c1cccnc1)c1cccnc1 0.782%, O=[N+]([O-])O[C@H]1CO[C@H]2[C@@H]1OC[C@H]2O 3.33%, COc1cccc(OC)c1C(=O)NC1C(=O)N2C1SC(C)(C)C2C(=O)O (centres undefined) 3.59%, NC[C@@H]1O[C@H](OC2[C@@H](CO)O[C@@H](OC3[C@H](O)[C@H](N)C[C@H](N)[C@H]3OC3O[C@H](CO)[C@@H](O)[C@H](O)[C@@H]3N)[C@H]2O)C(N)[C@H](O)[C@@H]1O (some centres undefined) 7.75%, Cc1ccc(S(=O)(=O)NC(=O)NC(C)Cc2ccccc2)cc1 (centres undefined) 1.2%, OCCOC[C@H]1O[C@H](OCCO)[C@H](OCCO)[C@@H](OCCO)[C@@H]1OCCO (tested in a mixture with another compound) 6.15%, C[S+](C)CC[C@H](N)C(=O)O 10.3%, CC[C@@H]1/C=C(\C)C[C@H](C)C[C@H](OC)[C@H]2O[C@@](O)(C(=O)C(=O)N3CCCC[C@H]3C(=O)O[C@H](/C(C)=C/[C@@H]3CC[C@H](Cl)[C@H](OC)C3)[C@H](C)[C@@H](O)CC1=O)[C@H](C)C[C@@H]2OC 4.2%, NC(=O)C1CC2(NC(=O)NC2=O)c2cc(F)ccc2O1 (centres undefined) 13.1%, CCCCCCCCCCCC(=O)OCC(O)C1OCC(O)C1O (centres undefined) 2.69%, C/C1=C2/[N-]C(C(CC(N)=O)[C@@]2(C)CCC(=O)NCC(C)OP(=O)([O-])O[C@H]2[C@@H](O)[C@@H](n3cnc4cc(C)c(C)cc43)O[C@@H]2CO)[C@]2(C)N=C(/C(C)=C3N=C(/C=C4N=C1C(CCC(N)=O)C\4(C)C)[C@@H](CCC(N)=O)[C@]\3(C)CC(N)=O)[C@@H](CCC(N)=O)[C@]2(C)CC(N)=O.CC(=O)O.[Co] (some centres undefined) 1.01%, CC1(C)OC[C@@H]2O[C@@]3(C(=O)O)OC(C)(C)O[C@@H]3[C@@H]2O1 10.5%, Cc1ccccc1N1C(=O)c2cc(N)ccc2N/C1=C\F -0.231%, O=C1C(I)=CC(=C(c2cc(I)c(O)c(I)c2)c2ccccc2C(=O)O)C=C1I 1.06%, NC(=O)NC(CCC(=O)O)C(=O)O (centres undefined) 6.91%, CC(=O)OCC(=O)[C@@]1(O)CCC2C3C[C@H](C)C4=CC(=O)C=CC4(C)C3C(O)CC21C (some centres undefined) 5.78%, CC1(C)C2CC[C@]1(C)[C@@H](O)C2 6.02%, OCC1O[C@H](Oc2ccc(O)cc2)C(O)C(O)C1O (some centres undefined) 2.93%, Nc1nc(F)nc2c1ncn2[C@@H]1O[C@H](CO)[C@@H](O)[C@H]1O 5.49%, CC1OC(OC2CCC3(C)C(CCC4C3CC(O)C3(C)C(C5=CC(=O)OC5)CCC43O)C2)CC(O)C1OC1CC(O)C(OC2CC(O)C(OC3OC(CO)C(O)C(O)C3O)C(C)O2)C(C)O1 (centres undefined) -21.8%, CC1OC(OCC2OC(Oc3c(-c4ccc(OCCO)c(OCCO)c4)oc4cc(OCCO)cc(O)c4c3=O)C(O)C(O)C2O)[C@@H](O)C(O)C1O (some centres undefined) -0.204%

Potency, active:
CCCCC(=O)OCC(=O)[C@]1(O)Cc2c(O)c3c(c(O)c2[C@H](OC2CC(NC(=O)C(F)(F)F)C(O)C(C)O2)C1)C(=O)c1c(OC)cccc1C3=O (some centres undefined) 3550 nM, C[C@H]1[C@@H](OC(=O)CCC(=O)O)OC2OC3(C)CC[C@H]4[C@H](C)CC[C@@H]1[C@@]24OO3 (some centres undefined) 4.5 nM, COc1cc2c(cc1O)CCN[C@@]21CS[C@H]2c3c(OC(C)=O)c(C)c4c(c3C(COC1=O)N1C2C2c3c(cc(C)c(OC)c3O)CC([C@@H]1O)N2C)OCO4 (some centres undefined) 1.1 nM, C[n+]1c2cc(N)ccc2cc2ccc(N)cc21 178 nM, CC[C@@]1(O)C[C@H](O[C@H]2C[C@@H](N(C)C)[C@@H](O[C@H]3C[C@@H](O)[C@@H](O[C@H]4CCC(=O)[C@@H](C)O4)[C@@H](C)O3)[C@@H](C)O2)c2c(cc3c(c2O)C(=O)c2c(O)cccc2C3=O)[C@H]1C(=O)OC 158 nM, CCC(C(=O)O)C1OC(C(C)C(O)C(C)C(=O)C(CC)C2OC3(C=CC(O)C4(CCC(C)(C5CCC(O)(CC)C(C)O5)O4)O3)C(C)CC2C)C(C)CC1C (centres undefined) 158 nM, COC1CC2CCC(C)[C@](O)(O2)C(=O)C(=O)N2CCCCC2C(=O)OC(C(C)CC2CCC(O)C(OC)C2)CC(=O)C(C)/C=C(/C)C(O)C(OC)C(=O)C(C)CC(C)C=CC=C/C=C\1C (some centres undefined) 4470 nM, CN[C@H](C)CCC=C(C)C 355 nM
